# Compound activity from PubChem.
# In the library only some 1.1% were active in any assay of this set; here they are far more common.
# Tb PFK inh-1: qHTS Assay to Find Inhibitors of T. brucei phosphofructokinase; Potency, µM (doses to about 57.5 µM), without a hit: at the highest dose activity, negative = inhibition, hits mostly inhibitors; AID 485367, 2010; hit rate 0.17% among 330,000; T. brucei PFK, ADP-Glo luminescence; ATP-dependent 6-phosphofructokinase (Trypanosoma brucei brucei), O15648;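 note: 0% = uninhibited 1x PFK enzyme wells and -100% = no-enzyme wells; nearly all actives have a fitted effect of over 60% in size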
#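 Activity is normalized to no-enzyme wells (full inhibition) and 1.25 nM enzyme wells (no inhibition). Reaction: 0.5 mM F6P, 0.1 mM ATP, 45 min RT, ADP-Glo luminescence; concentration-response curves fitted and classed by quality.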
# GLS inh: qHTS for Inhibitors of Glutaminase (GLS) | AID 624170, 2012 | Glutaminase kidney isoform, mitochondrial (Homo sapiens), O94925 | Potency, µM (highest dose often 45.5 µM), inactives show at the top dose activity change, negative = inhibition, most hits filed as inhibitors | hit rate 0.21% among 410,000 | GLS enzymatic activity, qHTS titration; note: % is set by controls: 0 for no effect and ±100 for the full control effect
#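 Coupled fluorescence readout: glutamate oxidase/HRP/Amplex Red detect glutamate formed by hKGA from L-glutamine (1 mM solution added). Buffer 45 mM KH2PO4 pH 8.2, 0.02% Tween-20; reads at t0 and 30 min RT.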
# Tb PGK inh: qHTS Assay to Find Inhibitors of Phosphoglycerate Kinase; Phosphoglycerate kinase, glycosomal (Trypanosoma brucei brucei), P07378; PGK/GAPDH coupled, Kinase-Glo luminescence, 60 min; Potency, µM (series often up to 57.5 µM), inactives show at the top dose activity change, negative = inhibition, most hits filed as inhibitors; hit rate 0.043% among 380,000; note: % is set by controls: 0 for no effect and ±100 for the full control effect; nearly all actives have a fitted effect of over 60% in size
#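 Luminescent ATP detection (Kinase-Glo Plus) follows a 60-minute room-temperature incubation, with wells lacking PGK as controls. Buffer: 100 mM TEA (pH 7.6), 5 mM MgCl2, 0.01% Tween-20. Coupling enzyme GAPDH (100 nM final) supplies unstable 1,3-BPG in-well.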
# VDR inh: Inhibitors of the vitamin D receptor (VDR): qHTS | Vitamin D3 receptor (Homo sapiens), P11473 | VDR-SRC2-3 peptide fluorescence polarization, 2 h | Potency, µM, inactives show max response, negative = inhibition, most hits filed as inhibitors | hit rate 0.93% among 400,000 | AID 504847, 2011; note: % is set by controls: 0 for no effect and ±100 for the full control effect
#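 Inhibition of the VDR/SRC2-3 peptide interaction is quantified by fluorescence polarization. Compounds (23 nl, pintool) incubate with the reagents for 2 hours at ambient room temperature.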
# Pin1 inh: qHTS Assay to Find Inhibitors of Pin1. Pin1 FP peptide displacement, HiFluor488, 10 min. Potency, µM (doses to about 115 µM), inactives show top-dose activity, negative = inhibition, actives largely listed as inhibitors. hit rate 0.009% among 390,000. Peptidyl-prolyl cis-trans isomerase NIMA-interacting 1 (Homo sapiens), Q13526; active = well fitted inhibition curve with a large enough effect in the polarisation, with a control signal flat, not every such curve was filed as active; inconclusive = small, poorly fitted or top-dose-only effect, or effect the other way, or a change in a side signal; inactive = no such curve, though single readings can be large or run the other way; the % refers to the polarisation; note: % is set by controls: 0 for no effect and ±100 for the full control effect
# Target sequence (Q13526 whole entry, looked up): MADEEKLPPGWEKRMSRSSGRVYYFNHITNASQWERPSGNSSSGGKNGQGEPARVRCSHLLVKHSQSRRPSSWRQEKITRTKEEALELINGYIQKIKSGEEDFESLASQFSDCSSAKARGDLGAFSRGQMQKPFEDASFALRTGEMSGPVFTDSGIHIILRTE
# Tb PFK KinaseGlo: Tb PFK orthogonal confirmatory assay using ATP depletion (Kinase-Glo Plus) as an alternative measure of Tb PFK activity: Hit Validation; shares compounds with Tb PFK inh-1; Tb PFK enzyme, ATP depletion, Kinase-Glo Plus luminescence; Potency, µM (titrated, usually from 57.5 µM), inactives show at the highest dose inhibition; hit rate 47% among 1,100; AID 504636, 2011; calls by dose curve; note: nearly all actives have a fitted effect of over 60% in size
# Tb PFK inh-2: Inhibitors of T. brucei phosphofructokinase: Hit Validation; shares compounds with Tb PFK inh-1; purified T. brucei PFK, ADP-Glo luminescence, 45 min; Potency, µM (highest dose often 57.5 µM), without a hit: top-dose activity change, negative = inhibition, hits mostly inhibitors; hit rate 41% among 1,100; AID 504637, 2011;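 note: plate controls were full PFK enzyme control for no effect and no enzyme control for full effect; nearly all actives have a fitted effect of over 60% in size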
# Active calls of the source: *; i = inactive; ? = inconclusive; / = not tested or not shown; [ ] = another dose, or the depositor's remark. Unless noted, calls come from the whole dose curve; as a rule, active = well fitted curve in the direction sought with a large enough effect; inconclusive = small, poorly fitted or top-dose-only effect, or another doubt; inactive = no such curve, though single readings can be large; an effect the other way counts as inactive or inconclusive. Potency is the fitted concentration of half-maximal effect.
SMILES,Tb PFK inh-1,GLS inh,Tb PGK inh,VDR inh,Pin1 inh,Tb PFK KinaseGlo,Tb PFK inh-2
CC(C)OCCCNC(=S)Nc1ccc(S(N)(=O)=O)cc1,26.9µM*,-20.4%,i,?,-2.1%,6.75µM*,13.5µM*
C[C@@H]1CC[C@H]2[C@@H](C)C(=O)O[C@@H]3OC4(C)CC[C@@H]1[C@]32OO4,/,/,/,-1.4%,/,/,/
CC(=O)OC1CC(OC(C)=O)[C@]2(C)C(CC(OC(C)=O)[C@]3(C)C2CC[C@@]2(C)C(c4ccoc4)C(=O)C4O[C@]432)C1(C)C (stereo not given in full),/,/,/,-4.5%,/,/,/
Cc1ccc(-c2csc3n[nH]c(=S)n23)cc1,?,?,-4.9%,-33.1%,-0.1%,0.301µM*,0.426µM*
O=C(Cc1ccc(F)cc1)Nc1ccc(S(=O)(=O)N2CCCC2)cc1,16.9µM*,-15.2%,-11.6%,-16.0%,-19.2%,?,?
O=[N+]([O-])c1ccc(O[C@@H]2O[C@H](CO)[C@@H](O)[C@H](O)[C@H]2F)c([N+](=O)[O-])c1,/,/,/,2.2%,/,/,/
O=C(O)c1cc2ncc(-c3[nH]ncc3[N+](=O)[O-])cn2n1,?,?,0.4%,3.9%,?,-21.4%,?
NCC(=O)c1ccccc1,/,15.7%,-3.0%,2.9%,0.0%,/,/
CC(C)COc1ccc(Cc2c(O)[nH]c(=S)[nH]c2=O)cc1,-4.2%,5.6%,1.3%,-22.9%,4.0%,/,/
COc1ccc(Cn2c(N)c(C(=O)NCc3ccco3)c3nc4ccccc4nc32)cc1,-16.1%,5.9%,-7.9%,-11.7%,80.7%,/,/
C[C@H]1[C@@H]2Cc3ccc(O)cc3[C@]1(C)CCN2CCc1ccccc1,/,54.1%[99.4 µM],/,/,/,/,/
C/C(O)=C(/C#N)C(=O)Nc1cc(Br)ccc1Br,/,/,/,-28.0%,/,/,/
CCOC(=O)[C@]12Cc3cc(C)ccc3[C@H]1N(C(C)C)C(=O)c1ccccc12,/,25.4%,/,/,/,/,/
CC1(C)CC/C(=C\c2ccc(Cl)cc2)C1(O)Cn1cncn1 (stereo not given),/,1.7%[99.4 µM],/,/,/,/,/
COC(=O)c1ccccc1NC(=O)c1cccn(Cc2cccc(Cl)c2)c1=O,/,2.0%,3.0%,-6.2%,3.7%,/,/
CC(C)c1ccc(NC(=O)CN2C(=O)CN=C(c3ccccc3)c3ccccc32)cc1,/,5.3%,-6.8%,-5.4%,-2.3%,/,/
O[C@H]1CCCC[C@H]1N1CCC(c2ccccc2)CC1,/,/,/,10.9%,/,/,/
Cc1ccc(C)c(-n2sc3ccc(F)cc3c2=O)c1,3.01µM*,?,i,20µM*,-5.2%,19µM*,16.9µM*
O=C(NCCc1c[nH]c2ccccc12)OCCSS(=O)(=O)O,23.9µM*,10.0%,-6.7%,-20.5%,1.8%,23.9µM*,?
CCOC(=O)C1CCCN(C(=O)Cn2sc3nc(C)cc(C)c3c2=O)C1 (stereo not given),1.51µM*,10.2%,-8.0%,?,2.3%,?,3.79µM*
COc1cccc(N2CC(C(=O)Nc3ccc(F)cc3)CC2=O)c1 (stereo not given),19µM*,3.3%,-5.1%,37.4%,-0.8%,6.1%,-5.1%
